The record followed here is PubChem BioAssay (Tox21).

Experiment [1] in a line: qHTS RealTime-Glo MT Cell Viability Assay in HEK293 cells - 24 hour (AID 1224886). Further: nearly all actives have a fitted effect of over 50% in size. Further: potency means the concentration at half of the fitted maximal effect. In a few lines:
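HEK293 cells were seeded at 600 cells/well together with NanoLuc luciferase and cell-permeant prosubstrate, preincubated 5 h at 37 C/5% CO2, then given compound in DMSO by pintool. Luminescence from viable-cell prosubstrate reduction was read repeatedly over 40 h.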
In general terms: Quantitative high-throughput screening tests each substance at several concentrations.

Experiment [2] is described as follows: qHTS RealTime-Glo MT Cell Viability Assay in HEK293 cells - 8 hour (AID 1224887). Further: nearly all actives have a fitted effect of over 50% in size. Further: potency means the concentration at half of the fitted maximal effect. In a few lines:
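Real-time viability in HEK293: signal arises when living cells convert a prosubstrate for NanoLuc in the medium, so luminescence tracks viable cell number. Compound (23 nL, DMSO) added 5 h post-seeding; kinetic reads at 0–40 h, 37 C.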

Experiment [3] can be described thus: A CellTox Green Cytotoxicity Assay to monitor cytotoxicity in HEK293 cells - 16 hour (AID 1224888). Further: nearly all actives have a fitted effect of over 35% in size. Further: potency means the concentration at half of the fitted maximal effect. In outline:
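Cells (HEK293, 600/well) and dye reagent are dispensed together. After 5 h at 37 C, 23 nL compound is pinned in. Plates stay at 37 C for 40 h with fluorescence read at 0h, 8h, 16h, 24h, 32h and 40h.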

Experiment [4] can be described thus: qHTS RealTime-Glo MT Cell Viability Assay in HepG2 cells - 0 hour (AID 1224889). Further: nearly all actives have a fitted effect of over 50% in size. In a few lines: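 HepG2 cells were seeded at 600 cells/well together with NanoLuc luciferase and a cell-permeant prosubstrate, preincubated 5 h at 37 C/5% CO2, then pin-dosed with compounds in DMSO. Nonlytic luminescence from viable cells was read at each time point.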
Experiment [5] in a line: A CellTox Green Cytotoxicity Assay to monitor cytotoxicity in HepG2 cells - 8 hour (AID 1224890). Further: nearly all actives have a fitted effect of over 45% in size. In outline:
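Cells and non-lytic dye reagent are dispensed together (600 HepG2 cells/well) and incubated 5 h before DMSO compound transfer. Kinetic fluorescence is then recorded in the same wells during 40 h at 37 C.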

Experiment [6] in a line: qHTS assay to identify small molecule antagonists of the estrogen receptor alpha (ER-alpha) signaling pathway using the BG1 cell line in the presence of 0.1 nM 17-beta-estradiol - cell viability counter screen (AID 1259241). Further: nearly all actives have a fitted effect of over 40% in size. In a few lines:
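In this screen, hormone-deprived VM7Luc4E2 cells were seeded at 4,000 per well, dosed with compound and 0.1 nM estradiol final, and incubated 22 hr at 37C and 5% CO2; fluorogenic live-cell protease signal reported viability.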

Experiment [7] can be described thus: qHTS assay to identify small molecule antagonists of the androgen receptor (AR) signaling pathway using the MDA cell line in the presence of 0.5 nM R1881 - cell viability counter screen (AID 1259242). Further: nearly all actives have a fitted effect of over 45% in size. In outline:
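Steps: plate MDA-kb2 cells, rest 5 hr at 37C without CO2; pin in compounds in DMSO; add R1881 to 0.5 nM final; incubate 16 hr; add CellTiter-Fluor, 30 min; read fluorescence.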

Experiment [8] in a line: qHTS assay to identify small molecule HDAC inhibitors (AID 1259364). Further: potency means the concentration at half of the fitted maximal effect.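 Further: wild-type HCT-116 cells with endogenous class I/II HDAC activity; nearly all actives have a fitted effect of over 45% in size.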 In a few lines: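 Cells (HCT-116, wild type) are seeded at 1,500 per well, incubated overnight, treated with compound in DMSO for 2 hr, then developed with HDAC-Glo I/II reagent for 30 min at room temperature.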
Experiment [9] is described as follows: qHTS assay to identify small molecule HDAC inhibitors - cell viability counter screen (AID 1259365). Further: series mostly up to about 92 µM; nearly all actives have a fitted effect of over 50% in size. In a few lines: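 Measured quantity is CellTiter-Glo luminescence from wild-type HCT-116 cells after compound incubation of 2hr at 37C, 5% CO2; reagent developed 30min at room temperature.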
Experiment [10] in a line: qHTS assay to identify small molecule agonists of the sonic hedgehog signaling (Shh) pathway - cell viability counter screen (AID 1259366). Further: nearly all actives have a fitted effect of over 50% in size. In a few lines:
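In quantitative high-throughput format, 3T3 Gli1-Luc cells were exposed to compounds for 24hr and multiplexed for viability using CellTiter-Fluor, incubated 1hr at 37C before the fluorescence read.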

Experiment [11] in a line: qHTS assay to identify small molecule antagonists of the sonic hedgehog signaling (Shh) pathway - cell viability counter screen (AID 1259367). Further: nearly all actives have a fitted effect of over 55% in size. In outline: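 Conditioned medium drove Shh signaling in 3T3 Gli1-Luc cells exposed to compounds at 37C and 5% CO2. Viability was determined from CellTiter-Fluor fluorescence, with reagent incubated 1 hr after 23 hr of treatment.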

A short description of experiment [12]: qHTS assay to identify small molecule agonists of the sonic hedgehog signaling (Shh) pathway (AID 1259368; calls by dose curve;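 further: NIH/3T3-derived 3T3Gli1-Luc cells carrying a stable Gli1-driven firefly luciferase reporter; series mostly up to about 92 µM; nearly all actives have a fitted effect of over 15% in size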). In outline: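 Cells of a mouse NIH/3T3 clone stably expressing luciferase under the Gli1 transcriptional response element are exposed to test chemicals for 24 hr at 37 C. Pathway activation is detected as a rise in luminescence.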
Experiment [13] deals with Estrogen receptor beta (Homo sapiens) (UniProt Q92731). The experiment is described as follows: qHTS assay to identify small molecule antagonists of the estrogen receptor beta (ER-beta) signaling pathway (AID 1259378; active means well fitted inhibition curve with a large enough effect in the signal ratio in the repeat runs, not every such curve was filed as active; the % refers to the signal ratio). In outline: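 ER-beta-UAS-bla HEK293T (GripTite) cells in 2% charcoal-stripped FBS medium were preincubated 6 hr at 37C, dosed with compound, then stimulated with 1 nM E2 (final) for 16 hr; beta-lactamase reporter read by B/G FRET fluorescence after 2 hr substrate loading.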
Sequence of Estrogen receptor beta (Homo sapiens) (Q92731 whole entry, looked up): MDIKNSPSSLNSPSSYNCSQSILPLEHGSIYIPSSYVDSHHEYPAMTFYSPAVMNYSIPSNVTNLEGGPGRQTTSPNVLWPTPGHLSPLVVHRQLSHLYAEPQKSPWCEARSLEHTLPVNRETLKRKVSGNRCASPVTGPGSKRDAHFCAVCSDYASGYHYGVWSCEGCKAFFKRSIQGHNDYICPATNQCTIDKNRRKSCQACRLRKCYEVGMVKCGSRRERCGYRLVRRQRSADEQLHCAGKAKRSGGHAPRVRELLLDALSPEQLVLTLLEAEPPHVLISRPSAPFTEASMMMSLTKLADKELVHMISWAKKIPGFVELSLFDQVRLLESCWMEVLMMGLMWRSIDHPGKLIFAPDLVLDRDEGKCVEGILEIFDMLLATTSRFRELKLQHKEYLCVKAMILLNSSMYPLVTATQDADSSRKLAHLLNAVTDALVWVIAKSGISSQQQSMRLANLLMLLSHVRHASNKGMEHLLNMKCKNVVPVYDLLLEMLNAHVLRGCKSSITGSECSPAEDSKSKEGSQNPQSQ

The nature of experiment [14]: qHTS assay to identify small molecule agonists of the androgen receptor (AR) signaling pathway in the presence of an antagonist - cell viability counter screen (AID 1259379).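 Further: MDA-kb2 human breast cancer cells carrying an MMTV luciferase reporter; series mostly up to about 92 µM; nearly all actives have a fitted effect of over 25% in size.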 In a few lines:
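Cytotoxicity is assessed by CellTiter-Fluor in MDA-kb2 cells carrying an MMTV-driven luciferase reporter. Cells receive 3.0uM nilutamide plus compounds at 15 concentrations and incubate 16 hr at 37C without CO2 before fluorescence reading.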

A short description of experiment [15]: qHTS assay to identify small molecule agonists of the estrogen receptor beta (ER-beta) signaling pathway - cell viability counter screen (AID 1259380). Further: nearly all actives have a fitted effect of over 30% in size. In outline:
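Cytotoxicity is measured in parallel with the reporter screen: after 16 hr compound exposure at 37C and a 2 hr LiveBLAzer step, CellTiter-Glo is added to the same ER-beta-UAS-bla HEK293T wells and luminescence read after 30 min.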

A short description of experiment [16]: qHTS assay to identify small molecule antagonists of the sonic hedgehog signaling (Shh) pathway (AID 1259369; calls by dose curve; further: nearly all actives have a fitted effect of over 45% in size; further: potency means the concentration at half of the fitted maximal effect). In outline: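 Cells are plated and held 4hr at 37 C, compounds (DMSO) are pinned in, conditioned medium is added to stimulate the pathway, and after 24hr luciferase reagent is added for 30min before luminescence is read.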
The target in experiment [17] is Estrogen receptor beta (Homo sapiens) (UniProt Q92731). The experiment is described as follows: qHTS assay to identify small molecule agonists of the estrogen receptor beta (ER-beta) signaling pathway (AID 1259377; active means well fitted activation curve with a large enough effect in the signal ratio in the repeat runs, not every such curve was filed as active; the % refers to the signal ratio). In outline: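 Reporter cells (HEK293T, ER-beta-UAS-bla) receive compounds or DMSO after a 6 hr pre-incubation. They then incubate 16 hr at 37C/5% CO2, and fluorescence from LiveBLAzer B/G substrate is measured after 2 hours at room temperature.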

The nature of experiment [18]: qHTS assay to identify small molecule phospholipidosis (PLD) inducers (AID 1259344; active means well fitted curve in the direction sought with a large enough effect; an effect the other way counts as inactive or inconclusive). In outline:
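After 4 h attachment on collagen I, HepG2 cells were dosed with compound alongside LipidTOX Red, kept 24 h at 37 C, fixed, and imaged for lamellar phospholipid pits.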

The target in experiment [19] is Androgen receptor (Homo sapiens) (UniProt P10275). Description: qHTS assay to identify small molecule antagonists of the androgen receptor (AR) signaling pathway using the MDA cell line in the presence of 0.5 nM R1881 (AID 1259243). Further: nearly all actives have a fitted effect of over 50% in size. In outline:
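Stably transfected MDA-kb2 cells express luciferase from an MMTV promoter bearing both AR and GR response elements. Compounds plus 0.5 nM R1881 (final) were incubated 16 hr at 37C without CO2, then luminescence measured.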

Experiment [20] has as its target Estrogen receptor (Homo sapiens) (UniProt P03372). Description: qHTS assay to identify small molecule antagonists of the estrogen receptor alpha (ER-alpha) signaling pathway using the BG1 cell line in the presence of 0.1 nM 17-beta-estradiol (AID 1259244). Further: nearly all actives have a fitted effect of over 50% in size. In outline:
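Antagonist mode: compounds in DMSO are pinned onto VM7Luc4E2 reporter cells, 0.1 nM final 17beta-estradiol is added, and after 22 h at 37C luciferase luminescence is measured with ONE-Glo.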

Each structure is given as a SMILES string. A number with no mark means an inactive call. Inconclusive results are not listed. Activity calls are given as the source filed them. Unless noted, the call rests on the fitted dose curve; in most records, active means well fitted curve in the direction sought with a large enough effect in the repeat runs; inconclusive means weak or mixed curves; inactive means no such curve, though single readings can be large; an effect the other way counts as inactive or inconclusive.

Sequence of Estrogen receptor (Homo sapiens) (P03372 whole entry, looked up): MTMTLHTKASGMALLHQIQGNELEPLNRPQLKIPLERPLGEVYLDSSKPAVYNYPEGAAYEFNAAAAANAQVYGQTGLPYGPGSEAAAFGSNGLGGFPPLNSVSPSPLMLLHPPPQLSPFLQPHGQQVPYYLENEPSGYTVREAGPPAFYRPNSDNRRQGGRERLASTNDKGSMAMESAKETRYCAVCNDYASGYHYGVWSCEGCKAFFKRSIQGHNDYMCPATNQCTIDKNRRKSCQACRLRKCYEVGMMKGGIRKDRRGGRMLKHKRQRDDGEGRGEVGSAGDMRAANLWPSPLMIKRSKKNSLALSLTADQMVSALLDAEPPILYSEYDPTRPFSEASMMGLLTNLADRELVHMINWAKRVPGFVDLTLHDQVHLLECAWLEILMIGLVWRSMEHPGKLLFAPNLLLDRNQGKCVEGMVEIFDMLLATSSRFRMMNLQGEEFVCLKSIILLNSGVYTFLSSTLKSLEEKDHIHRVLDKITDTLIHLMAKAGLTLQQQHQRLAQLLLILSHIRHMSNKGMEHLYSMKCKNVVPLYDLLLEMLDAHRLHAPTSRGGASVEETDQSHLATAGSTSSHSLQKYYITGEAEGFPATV
Sequence of Androgen receptor (Homo sapiens) (P10275 whole entry, looked up): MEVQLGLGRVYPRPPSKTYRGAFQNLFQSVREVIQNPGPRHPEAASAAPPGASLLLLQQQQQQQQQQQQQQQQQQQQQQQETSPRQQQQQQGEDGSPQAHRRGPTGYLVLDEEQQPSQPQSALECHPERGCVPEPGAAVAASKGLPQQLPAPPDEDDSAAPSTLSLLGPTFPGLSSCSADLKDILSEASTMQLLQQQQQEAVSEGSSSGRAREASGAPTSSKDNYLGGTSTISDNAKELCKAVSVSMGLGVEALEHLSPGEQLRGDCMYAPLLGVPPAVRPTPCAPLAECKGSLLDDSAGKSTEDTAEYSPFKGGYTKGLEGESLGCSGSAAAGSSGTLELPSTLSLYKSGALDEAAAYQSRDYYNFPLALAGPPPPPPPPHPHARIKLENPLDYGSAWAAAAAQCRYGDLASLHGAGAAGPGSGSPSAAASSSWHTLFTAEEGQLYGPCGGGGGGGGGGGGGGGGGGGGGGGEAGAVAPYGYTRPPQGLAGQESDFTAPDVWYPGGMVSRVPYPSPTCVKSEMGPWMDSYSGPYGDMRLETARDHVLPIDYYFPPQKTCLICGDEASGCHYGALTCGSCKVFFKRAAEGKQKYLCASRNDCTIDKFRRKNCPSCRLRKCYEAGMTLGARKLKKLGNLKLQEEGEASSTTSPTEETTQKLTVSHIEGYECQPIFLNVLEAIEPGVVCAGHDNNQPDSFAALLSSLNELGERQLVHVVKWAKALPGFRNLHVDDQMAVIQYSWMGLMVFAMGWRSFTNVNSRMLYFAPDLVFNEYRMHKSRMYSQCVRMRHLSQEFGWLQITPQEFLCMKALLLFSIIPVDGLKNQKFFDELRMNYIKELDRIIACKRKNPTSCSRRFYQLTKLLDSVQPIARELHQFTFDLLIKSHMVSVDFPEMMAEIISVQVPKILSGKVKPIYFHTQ

With `CC(C)OC(=O)CCC(=O)OC(C)C`, the Potency entry in experiment [1], in [2], in [3], in [4], in [5] and in experiment [8] was “inactive” throughout. In experiment [13], the Potency result is “inactive”. The result in experiment [6], in experiment [7], in experiment [9], in experiment [10], in [11] and in [12] was inactive. Besides, the outcome in experiment [14] and in experiment [15] was inactive.
As to `CC(=O)O[Si](C)(OC(C)=O)OC(C)=O`, the Potency result in [1], in experiment [2], in experiment [3], in experiment [4], in [5] and in experiment [8] was “inactive” in each case. Also, the Potency result in experiment [16], in experiment [17] and in experiment [13] was “inactive” each time. Besides, the outcome in [6], in experiment [7], in experiment [10], in [11], in experiment [12] and in experiment [14] was inactive.
`COc1c2occc2c(OC)c2c(=O)cc(C)oc12`: the figures for the Potency in [1], in experiment [2] and in experiment [16] were 8.49 µM (active), 9.52 µM (active) and 11.9 µM (active), respectively. For the same compound, the Potency result in experiment [3], in experiment [4], in experiment [5] and in experiment [8] was “inactive” each time. Moreover, the result in [6], in [18], in experiment [9], in experiment [10], in [11] and in experiment [12] was inactive. Further, the outcome in experiment [14] and in experiment [15] was inactive.
For `[O-][n+]1cccc(/C(Cl)=N/OC[C@@H](O)CN2CCCCC2)c1`, the Potency entry in experiment [1], in experiment [2], in [3], in [4], in [5] and in [19] was “inactive” each time. Also, the Potency entry in experiment [17] was “inactive”. The result in experiment [6], in experiment [20], in experiment [9], in experiment [10], in experiment [12] and in experiment [14] was inactive. Further, in experiment [15], the result was inactive.
As for `CCC(=O)CC`, the Potency entry in experiment [1], in [2], in experiment [3], in experiment [4], in experiment [5] and in experiment [8] was “inactive” in each case. Also, in [16], the Potency result is “inactive”. Besides, the outcome in [6], in experiment [7], in experiment [9], in experiment [10], in [11] and in experiment [12] was inactive. The result in [14] and in [15] was inactive.
Turning to `C/C=C(\C)C(=O)OCCc1ccccc1`, the Potency result in experiment [1], in experiment [2], in experiment [3], in experiment [4], in experiment [5] and in [16] was “inactive” in each case. The result in experiment [6], in experiment [7], in experiment [9], in experiment [10], in experiment [11] and in [12] was inactive. The result in experiment [14] and in experiment [15] was inactive. In addition, in experiment [8], the Potency was 27.3 µM (active).
With `Cn1nnc2c(C(N)=O)ncn2c1=O`, the Potency result in experiment [1], in experiment [2], in experiment [3], in experiment [4], in [5] and in experiment [8] was “inactive” throughout. The Potency entry in [16], in [17] and in [13] was “inactive” throughout. The result in experiment [6], in [20], in experiment [18], in experiment [9], in experiment [10] and in [11] was inactive. Further, the compound was classed as inactive in experiment [12], in [14] and in [15].
On to `CCCC(=O)OC/C=C(\C)CCC=C(C)C`, for which the Potency entry in experiment [1], in [2], in experiment [4], in experiment [5], in experiment [16] and in experiment [17] was “inactive” in each case. Also, the Potency in [3] was 54.9 µM (active). Besides, the result in [6], in [20], in experiment [9], in experiment [10], in [11] and in [12] was inactive. The result in experiment [14] and in experiment [15] was inactive.
